32 compounds from PubChem BioAssay can be followed below.

Some of the results follow. The source made the active and inactive calls.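 Rule for the calls, unless noted: active = fluorescence ratio rise of at least 3 SD of vehicle wells above their mean, in both replicate wells; inactive = the rest.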

Potassium voltage-gated channel subfamily KQT member 2 (Rattus norvegicus), sequence (O88943 whole entry, looked up): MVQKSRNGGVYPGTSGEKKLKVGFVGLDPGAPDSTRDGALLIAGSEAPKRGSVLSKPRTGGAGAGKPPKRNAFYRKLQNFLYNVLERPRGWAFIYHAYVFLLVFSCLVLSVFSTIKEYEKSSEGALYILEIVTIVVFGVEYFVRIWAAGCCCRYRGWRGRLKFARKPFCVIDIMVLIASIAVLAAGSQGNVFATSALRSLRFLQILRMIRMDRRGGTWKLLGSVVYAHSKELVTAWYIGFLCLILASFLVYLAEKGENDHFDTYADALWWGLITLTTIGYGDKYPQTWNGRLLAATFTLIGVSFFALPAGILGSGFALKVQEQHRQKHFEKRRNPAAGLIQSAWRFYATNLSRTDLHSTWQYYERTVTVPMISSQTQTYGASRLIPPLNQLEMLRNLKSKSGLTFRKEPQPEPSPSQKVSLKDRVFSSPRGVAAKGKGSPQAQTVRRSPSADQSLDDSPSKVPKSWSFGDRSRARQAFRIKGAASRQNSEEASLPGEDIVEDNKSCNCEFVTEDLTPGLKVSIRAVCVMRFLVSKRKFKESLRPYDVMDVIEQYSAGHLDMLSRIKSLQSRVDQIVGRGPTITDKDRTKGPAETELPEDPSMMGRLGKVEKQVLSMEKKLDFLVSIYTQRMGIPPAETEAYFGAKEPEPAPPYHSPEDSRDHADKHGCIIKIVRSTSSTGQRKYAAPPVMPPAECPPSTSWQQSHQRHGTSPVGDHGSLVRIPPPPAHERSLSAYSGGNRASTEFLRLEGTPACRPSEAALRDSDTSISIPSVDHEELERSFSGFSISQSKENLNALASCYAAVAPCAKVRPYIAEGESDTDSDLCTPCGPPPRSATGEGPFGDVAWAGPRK

System in the first assay: not listed separately
The assay is described as follows: nonspecific thallium flux increase in parental CHO-K1, confirmation, counter-screen for KCNQ2 potentiator project, cell-based, FluxOR thallium flux, duplicate (AID 2282;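 active = signal rise of at least 3 SD above the untreated control mean, in both duplicate wells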;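 note: counter screen of KCNQ2 potentiator hits so any rise reflects channel-independent effects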). The conditions noted are these: parental CHO-K1 cells, FluxOR thallium flux fluorescence; at 10 µM; hits give high values; zero = vehicle mean+3SD, 100% = vehicle-minus-blank window.
For `O=C(NCc1ccc2c(c1)OCO2)c1ccc(Cl)s1`, the activity increase over 3SD of controls is 5.5% (active).

With `CCn1c(=S)[nH]c2sc3c(c2c1=O)CCCCC3`, the activity increase over 3SD of controls was -14.2% (inactive).

On to `CCn1c2ccccc2c2cc(NC(=O)CNC)ccc21`, for which the activity increase over 3SD of controls is -6.1% (inactive).

Take `CCC1(C)Cc2c(sc3nnn(CC(=O)Nc4ccc(Cl)cc4)c(=O)c23)CO1` (centres undefined): the activity increase over 3SD of controls was -19.3% (inactive).

For the compound `N#Cc1c(-c2ccccc2)nc(SCc2cccc(C(F)(F)F)c2)[nH]c1=O`, the activity increase over 3SD of controls is -8.3% (inactive).

Regarding `CCOC(=O)c1sc(=S)n2c1[nH]c(=O)c1ccc(C(=O)OC)cc12`, the activity increase over 3SD of controls is -16.8% (inactive).

As to `CCOC(=O)c1c(NC(=S)NC)sc2c1CCCC2`, the activity increase over 3SD of controls is 6.2% (active).

On to `Cc1ccc(/C=N/NC(=O)c2cc3ccccc3cc2O)o1`, for which the activity increase over 3SD of controls is 42.5% (active).

On to `CCN(CC(=O)NC(=O)NCc1ccccc1)Cc1nc2ccccc2c(=O)[nH]1`, for which the activity increase over 3SD of controls is -2.8% (inactive).

For `CSc1nnc(NC(=O)c2nc(S(=O)(=O)Cc3ccc(C)cc3)ncc2Cl)s1`, the activity increase over 3SD of controls was -8.9% (inactive).

As for `FC(F)(F)c1cccc(NC(=S)Nc2cccc(Cl)c2)c1`, the activity increase over 3SD of controls is -22.1% (inactive).

For `CCc1ccc(NC(=O)C(=O)NNC(=O)c2cccs2)cc1`, the activity increase over 3SD of controls is -16% (inactive).

Take `Cc1[nH]n(-c2cccc(Cl)c2)c(=O)c1/C=N/n1c(C)nc2ccccc2c1=O`: the activity increase over 3SD of controls is 36% (active).

`CC1=C/C(=N\OS(=O)(=O)c2ccccc2)C=CC1=O`: the activity increase over 3SD of controls is -13.5% (inactive).

Take `O=C(NCc1ccc2c(c1)OCO2)C12CC3CC(CC(C3)C1)C2`: the activity increase over 3SD of controls is -12% (inactive).

The target of another assay is Potassium voltage-gated channel subfamily KQT member 1 (Homo sapiens) (UniProt P51787). The experiment in a line: human KCNQ1 channel potentiation off-target, confirmation, selectivity assay for KCNQ2 potentiator project, cell-based, CHO, FluxOR thallium flux (AID 2283).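 Note: 0% = vehicle mean plus 3 SD and 100% = vehicle minus unstimulated blank.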 The settings on record: CHO KCNQ1 stable, FluxOR thallium flux fluorescence; at 10 µM; hits give high values; beyond 3SD, as % of vehicle-control signal.
Potassium voltage-gated channel subfamily KQT member 1 (Homo sapiens), sequence (P51787 whole entry, looked up): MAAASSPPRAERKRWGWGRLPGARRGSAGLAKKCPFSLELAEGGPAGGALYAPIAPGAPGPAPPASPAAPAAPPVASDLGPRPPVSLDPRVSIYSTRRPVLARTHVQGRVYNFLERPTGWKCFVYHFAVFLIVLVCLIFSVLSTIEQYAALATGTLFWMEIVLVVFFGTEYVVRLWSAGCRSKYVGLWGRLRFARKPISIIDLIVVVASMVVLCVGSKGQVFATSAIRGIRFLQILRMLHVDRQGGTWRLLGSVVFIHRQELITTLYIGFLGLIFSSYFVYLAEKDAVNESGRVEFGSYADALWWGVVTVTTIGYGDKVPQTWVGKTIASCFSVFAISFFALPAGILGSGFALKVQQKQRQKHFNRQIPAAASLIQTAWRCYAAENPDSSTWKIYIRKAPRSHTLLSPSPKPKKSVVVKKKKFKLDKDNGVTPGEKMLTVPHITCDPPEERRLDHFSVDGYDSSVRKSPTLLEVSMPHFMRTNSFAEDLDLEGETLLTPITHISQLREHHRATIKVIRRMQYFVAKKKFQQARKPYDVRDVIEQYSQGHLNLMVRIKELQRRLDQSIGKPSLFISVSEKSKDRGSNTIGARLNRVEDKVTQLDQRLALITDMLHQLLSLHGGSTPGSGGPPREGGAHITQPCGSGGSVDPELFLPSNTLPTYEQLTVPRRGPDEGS
Take `CC(NC(=O)Nc1ccccc1)c1ccccc1` (centres undefined): the activation over 3SD threshold was -0.5% (inactive).

Regarding `CCCc1nc2sc3c(c2c(=O)n1NC(=O)CCCl)CCCC3`, the activation over 3SD threshold is 28.9% (active).

For the compound `Cc1cccc(NC(=O)c2nc(S(=O)(=O)Cc3ccccc3)ncc2Cl)c1`, the activation over 3SD threshold was -22.3% (inactive).

As to `CCC1(C)Cc2c(sc3[nH]c(=S)n(Cc4ccccc4)c(=O)c23)CO1` (centres undefined), the activation over 3SD threshold is -16.6% (inactive).

As to `CCCCNC(=O)Nc1c(C)cc(SC#N)cc1C`, the activation over 3SD threshold is 75.2% (active).

Take `COc1cccc(NC(=O)C2C(c3ccccc3)C2(Cl)Cl)c1` (centres undefined): the activation over 3SD threshold was 4.2% (active).

As for `Cc1cccc(NC(=S)NC(=O)c2ccc(Br)o2)c1`, the activation over 3SD threshold was -15.7% (inactive).

In the case of `O=C(Nc1ccc(Oc2ccccc2)cc1)c1ccco1`, the activation over 3SD threshold is 26% (active).

Turning to `S=C(NCc1ccc(Cl)cc1)NC12CC3CC(CC(C3)C1)C2`, the activation over 3SD threshold is -0.2% (inactive).

Regarding `CS(=O)(=O)c1sc(C(=O)NC(=S)Nc2ccc(OC(F)(F)F)cc2)c2c1C=CCC2`, the activation over 3SD threshold was 45.7% (active).

Regarding `COc1ccc(C(=O)Nc2ncc3c(n2)-c2ccccc2CC3)cc1`, the activation over 3SD threshold was 8.3% (active).

As to `Oc1c(Cl)cc(Cl)cc1/C=N/c1ncn[nH]1`, the activation over 3SD threshold was -9.2% (inactive).

As to `CCn1c(O)c(N=NC2=NC(=O)CS2)c2cc(C)ccc21`, the activation over 3SD threshold was -22.6% (inactive).

In the case of `Cc1ccc(S(=O)(=O)N2CCN(C(=O)COC(=O)c3c(C)cc(C)cc3C)CC2)c(C)c1`, the activation over 3SD threshold is -20.8% (inactive).

For the compound `Cc1ccc(CS(=O)(=O)c2ncc(Cl)c(C(=O)Nc3nnc(C)s3)n2)cc1`, the activation over 3SD threshold was 79.7% (active).

For the compound `O=C(NNC1=C(C(=O)C(F)(F)F)CCC1)c1ccncc1`, the activation over 3SD threshold is -11.4% (inactive).

Consider `CC(NC(=O)Nc1cccc([N+](=O)[O-])c1)c1ccc2c(c1)OCO2` (centres undefined), for which the activation over 3SD threshold was 80% (active).

With `O=C(NCc1ccc2c(c1)OCO2)c1ccc(Cl)s1`, the activation over 3SD threshold is 49.7% (active).

Consider `CCn1c(=S)[nH]c2sc3c(c2c1=O)CCCCC3`, for which the activation over 3SD threshold is -21.6% (inactive).

Turning to `CCn1c2ccccc2c2cc(NC(=O)CNC)ccc21`, the activation over 3SD threshold was -12.2% (inactive).

With `CCC1(C)Cc2c(sc3nnn(CC(=O)Nc4ccc(Cl)cc4)c(=O)c23)CO1` (centres undefined), the activation over 3SD threshold was 4.5% (active).

As for `N#Cc1c(-c2ccccc2)nc(SCc2cccc(C(F)(F)F)c2)[nH]c1=O`, the activation over 3SD threshold was -15% (inactive).

On to `CCOC(=O)c1sc(=S)n2c1[nH]c(=O)c1ccc(C(=O)OC)cc12`, for which the activation over 3SD threshold is 4.8% (active).

In the case of `CCOC(=O)c1c(NC(=S)NC)sc2c1CCCC2`, the activation over 3SD threshold was -17.4% (inactive).

In the case of `Cc1ccc(/C=N/NC(=O)c2cc3ccccc3cc2O)o1`, the activation over 3SD threshold was -6.4% (inactive).

For `CCN(CC(=O)NC(=O)NCc1ccccc1)Cc1nc2ccccc2c(=O)[nH]1`, the activation over 3SD threshold is -14.6% (inactive).

As to `CSc1nnc(NC(=O)c2nc(S(=O)(=O)Cc3ccc(C)cc3)ncc2Cl)s1`, the activation over 3SD threshold is -21.2% (inactive).

Consider `FC(F)(F)c1cccc(NC(=S)Nc2cccc(Cl)c2)c1`, for which the activation over 3SD threshold was -10.3% (inactive).

Consider `CCc1ccc(NC(=O)C(=O)NNC(=O)c2cccs2)cc1`, for which the activation over 3SD threshold is 85.7% (active).

For `Cc1[nH]n(-c2cccc(Cl)c2)c(=O)c1/C=N/n1c(C)nc2ccccc2c1=O`, the activation over 3SD threshold was -26.8% (inactive).

In the case of `CC1=C/C(=N\OS(=O)(=O)c2ccccc2)C=CC1=O`, the activation over 3SD threshold was -8.8% (inactive).

`O=C(NCc1ccc2c(c1)OCO2)C12CC3CC(CC(C3)C1)C2`: the activation over 3SD threshold is -10.2% (inactive).

The next assay has as its target Potassium voltage-gated channel subfamily KQT member 2 (Rattus norvegicus) (UniProt O88943). The assay is described as follows: rat KCNQ2 channel potentiators, confirmation, cell-based, CHO, FluxOR thallium flux, duplicate (AID 2287;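 active = fluorescence ratio rising 3 SD or more over the vehicle control mean in both replicates, plus primary screen hit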;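 note: peak minus minimum thallium fluorescence divided by baseline after K/Tl stimulus; 0% = vehicle mean plus 3 SD and 100% = vehicle minus unstimulated blank difference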). The conditions noted are these: CHO-KCNQ2 cells, FluxOR thallium flux fluorescence; at 10 µM; hits give high values.
With `CC(NC(=O)Nc1ccccc1)c1ccccc1` (centres undefined), the potentiation, less the hit threshold was 22.8% (active).

With `CCCc1nc2sc3c(c2c(=O)n1NC(=O)CCCl)CCCC3`, the potentiation, less the hit threshold was 69.9% (active).

With `Cc1cccc(NC(=O)c2nc(S(=O)(=O)Cc3ccccc3)ncc2Cl)c1`, the potentiation, less the hit threshold is 4% (active).

In the case of `CCC1(C)Cc2c(sc3[nH]c(=S)n(Cc4ccccc4)c(=O)c23)CO1` (centres undefined), the potentiation, less the hit threshold is 66% (active).

With `CCCCNC(=O)Nc1c(C)cc(SC#N)cc1C`, the potentiation, less the hit threshold is 19.5% (active).

Turning to `COc1cccc(NC(=O)C2C(c3ccccc3)C2(Cl)Cl)c1` (centres undefined), the potentiation, less the hit threshold is 7% (active).

On to `Cc1cccc(NC(=S)NC(=O)c2ccc(Br)o2)c1`, for which the potentiation, less the hit threshold is 35.5% (active).

Consider `O=C(Nc1ccc(Oc2ccccc2)cc1)c1ccco1`, for which the potentiation, less the hit threshold is 37.7% (active).

Consider `S=C(NCc1ccc(Cl)cc1)NC12CC3CC(CC(C3)C1)C2`, for which the potentiation, less the hit threshold was 9% (active).

For `CS(=O)(=O)c1sc(C(=O)NC(=S)Nc2ccc(OC(F)(F)F)cc2)c2c1C=CCC2`, the potentiation, less the hit threshold is -3.3% (inactive).

In the case of `COc1ccc(C(=O)Nc2ncc3c(n2)-c2ccccc2CC3)cc1`, the potentiation, less the hit threshold is -1% (inactive).

For `Oc1c(Cl)cc(Cl)cc1/C=N/c1ncn[nH]1`, the potentiation, less the hit threshold was 37.8% (active).

As to `CCn1c(O)c(N=NC2=NC(=O)CS2)c2cc(C)ccc21`, the potentiation, less the hit threshold was 0.3% (active).

For the compound `Cc1ccc(S(=O)(=O)N2CCN(C(=O)COC(=O)c3c(C)cc(C)cc3C)CC2)c(C)c1`, the potentiation, less the hit threshold was 14.7% (active).

For `Cc1ccc(CS(=O)(=O)c2ncc(Cl)c(C(=O)Nc3nnc(C)s3)n2)cc1`, the potentiation, less the hit threshold is -85.4% (inactive).

`O=C(NNC1=C(C(=O)C(F)(F)F)CCC1)c1ccncc1`: the potentiation, less the hit threshold was 1.3% (active).

For the compound `CC(NC(=O)Nc1cccc([N+](=O)[O-])c1)c1ccc2c(c1)OCO2` (centres undefined), the potentiation, less the hit threshold was 30.7% (active).

Regarding `O=C(NCc1ccc2c(c1)OCO2)c1ccc(Cl)s1`, the potentiation, less the hit threshold was 16.7% (active).

In the case of `CCn1c(=S)[nH]c2sc3c(c2c1=O)CCCCC3`, the potentiation, less the hit threshold was 43.5% (active).

Consider `CCn1c2ccccc2c2cc(NC(=O)CNC)ccc21`, for which the potentiation, less the hit threshold was 1.9% (active).

For the compound `CCC1(C)Cc2c(sc3nnn(CC(=O)Nc4ccc(Cl)cc4)c(=O)c23)CO1` (centres undefined), the potentiation, less the hit threshold was 2.2% (active).

In the case of `N#Cc1c(-c2ccccc2)nc(SCc2cccc(C(F)(F)F)c2)[nH]c1=O`, the potentiation, less the hit threshold is 6% (active).

For `CCOC(=O)c1sc(=S)n2c1[nH]c(=O)c1ccc(C(=O)OC)cc12`, the potentiation, less the hit threshold was 26.7% (active).

With `CCOC(=O)c1c(NC(=S)NC)sc2c1CCCC2`, the potentiation, less the hit threshold was 16.6% (active).

For the compound `Cc1ccc(/C=N/NC(=O)c2cc3ccccc3cc2O)o1`, the potentiation, less the hit threshold was 69% (active).

For the compound `CCN(CC(=O)NC(=O)NCc1ccccc1)Cc1nc2ccccc2c(=O)[nH]1`, the potentiation, less the hit threshold was -3% (inactive).

Turning to `CSc1nnc(NC(=O)c2nc(S(=O)(=O)Cc3ccc(C)cc3)ncc2Cl)s1`, the potentiation, less the hit threshold is 67.6% (active).

`FC(F)(F)c1cccc(NC(=S)Nc2cccc(Cl)c2)c1`: the potentiation, less the hit threshold is -4.8% (inactive).

Turning to `CCc1ccc(NC(=O)C(=O)NNC(=O)c2cccs2)cc1`, the potentiation, less the hit threshold is 26.8% (active).

In the case of `Cc1[nH]n(-c2cccc(Cl)c2)c(=O)c1/C=N/n1c(C)nc2ccccc2c1=O`, the potentiation, less the hit threshold was 1.8% (active).

As to `CC1=C/C(=N\OS(=O)(=O)c2ccccc2)C=CC1=O`, the potentiation, less the hit threshold was 0.8% (active).

`O=C(NCc1ccc2c(c1)OCO2)C12CC3CC(CC(C3)C1)C2`: the potentiation, less the hit threshold was 73.5% (active).
